Laboratory results reported in PubChem BioAssay.
Calls of active or inactive are those of the source. Unless noted, no rule for the calls is given here.

Columns and labels:
[1] = resazurin metabolic signal in HepG2 cells – cell-based, resazurin fluorescence, 24 h, PK04 Diversity Set, profiling panel (AID 1172); details: HepG2 viability, higher = more signal
[2] = budding yeast growth changes without added modifier – OD600, strain BY4716, 24 h, basal condition, primary screen (AID 1173); details: S. cerevisiae BY4716 growth, OD600, 24 h; higher = more signal, called active from +8 up or from −8 down
[3] = viability profiling in MM1S myeloma cells – cell-based, resazurin fluorescence, basal, 24 h, PK04 Diversity Set, profiling panel (AID 1174); details: higher = more signal, called active from +8 up or from −8 down;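 also: MM1S multiple myeloma cell line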
[4] = biological target: Dihydroorotate dehydrogenase (quinone), mitochondrial (Plasmodium falciparum (isolate 3D7)) (UniProt Q08210); assay: inhibition of P. falciparum DHODH – biochemical, C-terminal His tag, absorbance 600 nm, primary screen (AID 1175); details: PfDHODH enzyme, DCIP absorbance 600 nm; higher = more signal, called active from +8 up or from −8 down;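 also: recombinant parasite enzyme with a five histidine tag at its C terminus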
[5] = inhibition of PAO1 biofilm formation – strain PAO1, LB-PBS medium, absorbance 600 nm, primary screen (AID 1176); details: P. aeruginosa PAO1 growth/biofilm, A600, 12 h; higher = more signal
[6] = growth modulation of vineyard yeast isolate – strain RM11-1a, OD600, basal, 24 h, primary screen (AID 1177);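 also: cultures grown under basal conditions with no added stressor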; details: S. cerevisiae RM11-1a growth, OD600, 24 h; higher = more signal, called active from +8 up or from −8 down
[7] = growth of efflux-deficient E. coli DRC39 – strain DRC39, OD650, 24 h, E. coli filamentation inducers, primary screen (AID 1178);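 also: growth measured as culture turbidity by optical density at 650 nm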; details: E. coli DRC39 acrAB, higher = more signal, called active from +8 up or from −8 down
[8] = growth of efflux-deficient E. coli DRC39 – strain DRC39, OD650, 48 h, E. coli filamentation inducers, primary screen (AID 1179);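 also: screen aims at cell division blockers that make cells filament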; details: E. coli DRC39 delta-acrAB growth, higher = more signal, called active from +8 up or from −8 down
[9] = viability profiling in RPMI8226 myeloma cells – cell-based, resazurin fluorescence, basal, 24 h, PK04 Diversity Set, profiling panel (AID 1180); details: higher = more signal;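 also: RPMI8826 multiple myeloma cell line at 5000 cells per well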
[10] = biological target: E3 ubiquitin-protein ligase XIAP (Homo sapiens) (UniProt P98170); assay: small molecules binding XIAP protein – biophysical, small-molecule microarray, fluorescence 635 nm, primary screen (AID 1181); details: higher = more signal;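 also: score merges 667 nm emission and signal to noise over triplicate slides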
[11] = tested on: XIP peptide (Xip251-270) binding; assay: XIP fragment 251-270 binding compounds – biochemical, small-molecule microarray, fluorescence 635/667 nm, 0.1 µg/mL protein, primary screen (AID 1182); details: fluorescent protein binding, 635 nm, higher = more signal, called active from +8 up or from −8 down
XIP peptide (Xip251-270) = assay: compounds binding XIP fragment 251-270 – biochemical, small-molecule microarray, fluorescence 635/667 nm, 0.5 µg/mL protein, primary screen (AID 1183); details: fluorescence 635 nm, higher = more signal
[12] = blood-stage malaria parasite viability loss – strain 3D7, DAPI fluorescence, 100 nL, primary screen (AID 1184);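 also: parasites grown inside human red blood cells in medium with human serum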; details: P. falciparum 3D7 growth, 3 d, higher = more signal
[13] = biological target: Homeobox protein Hox-A13 (Mus musculus) (UniProt Q62424); assay: disruptors of Hoxa13 oligonucleotide interaction – biochemical, fluorescence polarization, labeled oligonucleotide, primary screen (AID 1185); details: Hoxa13:DNA binding, 15 min, higher = more signal, called active from +8 up or from −8 down
[14] = blockers of DNA damage checkpoint Chk1 activation – imaging, HeLa, hydroxyurea, phospho-Chk1 antibody, percent positive cells, primary screen (AID 1186); details: hydroxyurea-induced phospho-Chk1 immunofluorescence imaging, higher = more signal
[15] = blockers of DNA damage checkpoint Chk1 activation – imaging, HeLa, hydroxyurea, phospho-Chk1 nuclear intensity, primary screen (AID 1187); details: hydroxyurea-induced phospho-Chk1 immunofluorescence imaging, higher = more signal

Sequence of Homeobox protein Hox-A13 (Mus musculus) (Q62424 whole entry, looked up): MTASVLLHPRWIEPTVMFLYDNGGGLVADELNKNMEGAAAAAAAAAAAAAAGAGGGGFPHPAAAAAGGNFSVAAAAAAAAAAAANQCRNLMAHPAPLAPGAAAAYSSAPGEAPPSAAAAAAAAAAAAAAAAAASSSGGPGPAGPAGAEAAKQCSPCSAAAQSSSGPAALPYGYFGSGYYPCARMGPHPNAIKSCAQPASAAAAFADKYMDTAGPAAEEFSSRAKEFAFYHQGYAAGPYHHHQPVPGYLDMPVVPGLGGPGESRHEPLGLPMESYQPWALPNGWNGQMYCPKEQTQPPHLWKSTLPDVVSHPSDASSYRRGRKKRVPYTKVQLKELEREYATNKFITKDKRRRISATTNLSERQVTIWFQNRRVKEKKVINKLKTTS
Sequence of Dihydroorotate dehydrogenase (quinone), mitochondrial (Plasmodium falciparum (isolate 3D7)) (Q08210 whole entry, looked up): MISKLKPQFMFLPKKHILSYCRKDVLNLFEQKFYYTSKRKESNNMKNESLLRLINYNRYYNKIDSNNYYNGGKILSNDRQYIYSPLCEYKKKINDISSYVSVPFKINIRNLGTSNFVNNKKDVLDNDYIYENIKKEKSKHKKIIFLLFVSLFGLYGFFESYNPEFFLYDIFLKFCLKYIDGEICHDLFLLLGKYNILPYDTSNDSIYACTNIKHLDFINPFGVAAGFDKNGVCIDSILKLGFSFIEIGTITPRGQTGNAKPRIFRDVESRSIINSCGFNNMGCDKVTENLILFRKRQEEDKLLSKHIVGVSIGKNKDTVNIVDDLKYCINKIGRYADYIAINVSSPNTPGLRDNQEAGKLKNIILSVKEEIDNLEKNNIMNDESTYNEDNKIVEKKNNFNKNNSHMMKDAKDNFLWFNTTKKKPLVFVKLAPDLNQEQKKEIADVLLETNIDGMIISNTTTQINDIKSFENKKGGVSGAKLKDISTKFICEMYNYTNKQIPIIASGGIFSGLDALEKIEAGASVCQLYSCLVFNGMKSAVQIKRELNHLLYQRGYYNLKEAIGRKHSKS
Sequence of E3 ubiquitin-protein ligase XIAP (Homo sapiens) (P98170 whole entry, looked up, the tested form may be a part): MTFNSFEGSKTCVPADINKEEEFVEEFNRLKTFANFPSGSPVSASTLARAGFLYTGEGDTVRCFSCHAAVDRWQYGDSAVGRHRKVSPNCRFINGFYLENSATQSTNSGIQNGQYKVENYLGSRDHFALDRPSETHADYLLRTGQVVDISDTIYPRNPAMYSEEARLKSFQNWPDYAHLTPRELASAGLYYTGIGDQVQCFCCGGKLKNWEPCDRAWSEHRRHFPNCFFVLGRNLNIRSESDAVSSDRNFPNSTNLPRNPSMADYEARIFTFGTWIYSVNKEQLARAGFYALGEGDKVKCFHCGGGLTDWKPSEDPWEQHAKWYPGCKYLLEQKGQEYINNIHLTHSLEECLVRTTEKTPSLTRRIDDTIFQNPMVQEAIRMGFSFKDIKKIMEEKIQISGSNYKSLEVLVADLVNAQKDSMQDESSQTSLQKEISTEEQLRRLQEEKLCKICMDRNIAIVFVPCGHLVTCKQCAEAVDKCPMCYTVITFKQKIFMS

SMILES	z-score [1]	z-score [2]	z-score [3]	composite z-score [4]	z-score [5]	z-score [6]	z-score [7]	z-score [8]	z-score [9]	composite z-score [10]	composite z-score [11]	composite z-score (XIP peptide (Xip251-270))	z-score [12]	z-score [13]	z-score [14]	z-score [15]
Cc1ccc(S[C@]2(C(=O)NC3CC3)CC(=O)N(C3Cc4ccccc4C3)[C@@H]2c2ccc(CO)cc2)cc1	-0.122	-0.612 (inactive)	0.0142 (inactive)	-1.85 (inactive)	0.472 (inactive)	-1.52 (inactive)	0.851 (inactive)	1.26 (inactive)	0.0919	-0.162	0.136 (inactive)	0.876	-0.275	-2.74 (inactive)	-0.671 (inactive)	-0.716 (inactive)
CN(C)CCCCCCNC(=O)[C@@H]1C[C@@H]2C(=O)N[C@@H](CCCCN)C(=O)N2[C@@H]1c1cccc(OCCO)c1	-0.205	-0.707 (inactive)	0.364 (inactive)	-1.12 (inactive)	1.29 (inactive)	-2.27 (inactive)	0.731 (inactive)	-0.199 (inactive)	0.393	3.31	3.64 (inactive)	0.944	0.0037	-1.47 (inactive)	-1.14 (inactive)	-0.785 (inactive)
CN(C)C(=O)[C@]1(Cc2ccccc2N=[N+]=[N-])N=C(c2ccc(OCCCO)cc2)O[C@@H]1c1ccccc1	0.0707	-1.87 (inactive)	-0.597 (inactive)	0.209 (inactive)	-1.49 (inactive)	0.504 (inactive)	0.651 (inactive)	1.15 (inactive)	0.0542	-0.141	1.03 (inactive)	0.383	-2.02	-6.21 (inactive)	-0.879 (inactive)	-1.26 (inactive)
C=CCC(OC(C)=O)[C@@H]1[C@@H](N(Cc2cccc3ccccc23)C(=O)c2ccc(-c3ccccc3)cc2)c2cc(OCCCO)ccc2N1C(=O)Cc1ccc(OC)cc1 (some centres undefined)	1.07	-0.912 (inactive)	1.6 (inactive)	-0.606 (inactive)	-0.513 (inactive)	-1.2 (inactive)	0.738 (inactive)	0.718 (inactive)	1.45	-0.0076	-0.162 (inactive)	0.637	-1.17	-1.15 (inactive)	-0.302 (inactive)	-0.0837 (inactive)
COC(=O)[C@@]1(Cc2ccccc2)[C@H]2c3cc(C(=O)N4CCCC4)n(CC4CC4)c3C[C@H]2CN1C(=O)c1ccccc1	-1.34	1.38 (inactive)	-1.75 (inactive)	-0.0475 (inactive)	0.936 (inactive)	1.25 (inactive)	-0.889 (inactive)	-1.44 (inactive)	-2.27	0.637	0.258 (inactive)	0.628	-1.79	-5.17 (inactive)	0.874 (inactive)	0.76 (inactive)
COC(=O)[C@@]1(Cc2ccc(OC)cc2)[C@H]2c3cc(C(=O)N4CCCC4)n(Cc4ccc(OC)c(OC)c4)c3C[C@H]2CN1C(=O)c1ccccc1	0.277	1.66 (inactive)	-0.994 (inactive)	-0.245 (inactive)	0.259 (inactive)	0.744 (inactive)	-0.333 (inactive)	-0.888 (inactive)	-0.636	-0.0541	1.27 (inactive)	0.653	-1.65	-4.91 (inactive)	0.666 (inactive)	0.699 (inactive)
CC(C)(C)OC(=O)CC[C@@]1(C(N)=O)N=C(c2ccc(OCCCO)cc2)O[C@@H]1c1ccccc1	-0.175	-0.63 (inactive)	-0.121 (inactive)	0.0187 (inactive)	0.469 (inactive)	-0.412 (inactive)	-0.352 (inactive)	-1.12 (inactive)	-0.359	-0.18	0.222 (inactive)	0.355	-0.589	-3.33 (inactive)	0.335 (inactive)	-0.0302 (inactive)
COC(=O)c1c(CC[C@@H](CO)NC(=O)N[C@@H](C)Cn2cc(C3(O)CCCCC3)nn2)oc(C(C)=O)c1C(=O)OC	-1.26	-2.52 (inactive)	-0.131 (inactive)	-2.71 (inactive)	0.0793 (inactive)	-0.314 (inactive)	0.104 (inactive)	-0.305 (inactive)	-0.8	-0.039	0.946 (inactive)	0.836	-2.45	-3.05 (inactive)	0.0032 (inactive)	0.715 (inactive)
C=CCOC(=O)[C@@H]1[C@H]2C(=O)O[C@H](c3ccccc3)[C@H](c3ccccc3)N2[C@H](c2ccc(OCCOC(=O)[C@@H]3C[C@@H]4C(=O)N[C@@H](CCCCN(C)C)C(=O)N4[C@@H]3c3ccc(O)cc3)cc2)[C@@]12C(=O)Nc1ccc(I)cc12	0.883	-0.955 (inactive)	-0.078 (inactive)	-0.262 (inactive)	0.531 (inactive)	1.65 (inactive)	-0.821 (inactive)	0.0885 (inactive)	-0.153	-0.157	1.45 (inactive)	0.783	-0.369	5.96 (inactive)	-0.0333 (inactive)	0.121 (inactive)
